Measured values reported in the supplement of paper PMC3334620.
Over roughly 33,000 sequences, “E-score (-0.5 to 0.5)” has its median near -0.012; the highest 2% begin near 0.27. The sample holds the highest values, similar sequences and a random draw of the others, so the mix is not that of the screen.

Each sequence was assayed against T1, Vhr1 (UniProt P40522) (assay: PBM E-score (8-mer binding enrichment) (E-score (-0.5 to 0.5)); higher = stronger / more preferred TF binding). Conditions: protein concentration: 200 nM; construct: GST-full length.
T1 sequence: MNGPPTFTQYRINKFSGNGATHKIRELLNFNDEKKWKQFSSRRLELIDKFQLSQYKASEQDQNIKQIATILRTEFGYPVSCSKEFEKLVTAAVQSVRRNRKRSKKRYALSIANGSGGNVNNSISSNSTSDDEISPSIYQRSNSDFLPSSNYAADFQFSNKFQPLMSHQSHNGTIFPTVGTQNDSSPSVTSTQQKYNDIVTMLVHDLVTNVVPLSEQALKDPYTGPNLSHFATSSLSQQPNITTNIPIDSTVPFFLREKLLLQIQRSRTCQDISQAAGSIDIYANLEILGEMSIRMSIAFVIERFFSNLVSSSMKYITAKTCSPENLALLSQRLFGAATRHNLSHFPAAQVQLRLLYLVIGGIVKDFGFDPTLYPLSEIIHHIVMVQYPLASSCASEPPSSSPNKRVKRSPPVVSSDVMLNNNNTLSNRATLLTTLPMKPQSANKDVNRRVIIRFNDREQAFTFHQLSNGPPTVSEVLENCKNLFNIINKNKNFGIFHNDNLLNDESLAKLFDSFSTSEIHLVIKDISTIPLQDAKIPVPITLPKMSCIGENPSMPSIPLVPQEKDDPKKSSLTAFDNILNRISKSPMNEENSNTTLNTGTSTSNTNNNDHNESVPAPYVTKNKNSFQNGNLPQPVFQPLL
Description: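 Universal 'all 10-mer' protein binding microarrays (Agilent AMADID 015681) probed with GST-tagged S. cerevisiae TFs (full-length or DBD) made by in vitro transcription/translation (PURExpress), about 100-200 nM. Bound TF was detected with fluorescent anti-GST. Each ungapped 8-mer (which stands for itself and its reverse complement) is scored by the PBM enrichment score (E-score), a modified Wilcoxon-Mann-Whitney statistic from -0.5 to +0.5, computed with the Universal PBM Analysis Suite. Scale: above 0.35 generally sequence-specific binding.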

Row | Sequence | PBM E-score
1 | CATATATA | 0.256
2 | AATTGAGG | -0.233
3 | ATAGGCAA | -0.246
4 | CTCAGTCA | 0.362
5 | ACACGGAA | -0.0284
6 | CCTGACGC | -0.197
7 | GACTAACA | 0.354
8 | AATATATA | 0.157
9 | TGACTAAA | 0.326
10 | ACTAATCG | 0.251
11 | AAGCTGCA | -0.00033
12 | CGCGAATC | 0.193
13 | ACTCAACA | 0.289
14 | AGTCGACT | 0.33
15 | CAAGGGCC | -0.201
16 | GAGACTCC | 0.286
17 | GCCGCCCA | 0.128
18 | GCGAACAC | -0.0481
19 | AGGAGTGA | 0.00535
20 | CAGTCCGA | 0.126
21 | CCGGCCGA | 0.031
22 | CCGTCACA | -0.0936
23 | CCAAGTCG | 0.00863
24 | ACCCAGGC | 0.302
25 | GATAGTCC | 0.0259

Row | Sequence | PBM E-score
26 | GCAGTCAA | 0.0401
27 | ACTCACTC | 0.254
28 | CGTAATTA | -0.128
29 | AGAATACT | 0.0167
30 | CCTCCCAA | -0.246
31 | AAGTCATC | 0.323
32 | GCTCCTCA | -0.363
33 | AGACCTCT | -0.143
34 | AAGAGTCT | 0.00073
35 | ACGAACCA | 0.273
36 | GCGCTAAA | -0.142
37 | CAAGCGTG | -0.00913
38 | CATATCAA | 0.278
39 | AATCAACA | 0.303
40 | CGACCCAA | 0.14
41 | ACTCATTG | 0.196
42 | CCCCTCCC | 0.171
43 | CGTGACGC | -0.144
44 | CATGAGTA | 0.225
45 | AGTCGGAA | 0.293
46 | ATCTTAGG | -0.132
47 | CGAGTCCC | 0.186
48 | GGTAGTGA | 0.159
49 | GTTAGTTA | 0.137
50 | GCGGGGGA | -0.0987

Row | Sequence | PBM E-score
51 | CAGTCGCA | 0.0715
52 | AGAGTCGG | 0.329
53 | ACACTAAA | 0.238
54 | ATAAAACA | -0.125
55 | GGTATGAC | 0.231
56 | CTTTAACC | -0.127
57 | AGATTCAA | -0.133
58 | GCTCCGAC | 0.0683
59 | CGTCACGA | 0.00392
60 | ATTCACTG | -0.0337
61 | GACTAAGA | 0.0912
62 | CACACACA | 0.276
63 | AGCGACTC | 0.314
64 | ATCCATCG | 0.0134
65 | ACTCTCAC | 0.115
66 | CACTCCTC | 0.183
67 | AGTAGTAA | 0.0586
68 | ATCGTCAT | 0.134
69 | CCCGCCGG | 0.134
70 | ATATGGAA | 0.178
71 | GATGCTGA | 0.0169
72 | CCATCGAG | 0.0908
73 | TGGTCTAA | -0.0689
74 | GACATGAC | 0.202
75 | AAGAAGCT | -0.191

Row | Sequence | PBM E-score
76 | CAGTCAAG | 0.0145
77 | ACTGCTCA | 0.0795
78 | ACATGCCA | 0.0538
79 | CGCGCGCG | 0.286
80 | CACTCACC | 0.206
81 | AACCCATA | 0.271
82 | TGGACACA | 0.0645
83 | GGTGATTA | 0.285
84 | ACTCAGGG | 0.27
85 | GAGGTTAC | 0.0302
86 | AGGGTGGC | 0.173
87 | ACGTTATG | -0.0459
88 | CGTCATGA | 0.267
89 | ACGTTCGC | -0.141
90 | GCCTTGAC | -0.167
91 | GACCCAGA | 0.0388
92 | ACTACCAC | 0.175
93 | AACGGTTG | 0.038
94 | CGCGGGCC | 0.187
95 | CATTCGCA | -0.0683
96 | GCTAAACA | -0.0852
97 | GCACTACC | -0.0106
98 | CACCTTAA | -0.0968
99 | CTATGGCA | -0.132
100 | CCAGTCGC | 0.13
